# Experimental data reported in PubChem BioAssay (Tox21).
# Values without a mark were called inactive. Records with an inconclusive call do not appear. Entries that show only a call come without a potency. Calls of active or inactive are those of the source. Unless noted, calls follow the shape of the full dose curve.
# Legend:
# [1] = Nuclear factor erythroid 2-related factor 2/antioxidant responsive element (Nrf2/ARE) small molecule agonists: qHTS cell viability counter screen in human keratinocytes (AID 1919968; active = well fitted curve in the direction sought with a large enough effect in the repeat runs; an effect the other way counts as inactive or inconclusive; also: nearly all actives have a fitted effect of over 55% in size)
# In short: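 HaCaT ARE reporter line, 1,500 cells/well; 5 h settle, 37 C/5% CO2; cpd in DMSO pinned; 23 h exposure; CellTiter-Fluor, 1 h; fluorescence.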
# [2] = target: KiSS-1 receptor (Homo sapiens) (UniProt Q969F8); assay: Human kisspeptin (KISS1R) small molecule agonists, calcium flux assay in KISS1R-HEK293 cells (AID 1920064; active = well fitted curve in the direction sought with a large enough effect in the repeat runs; an effect the other way counts as inactive or inconclusive)
# In short: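 Stable human KISS1R HEK293 line; 18 h plating, 37 C/5% CO2; calcium dye 1 h 37 C; compound pin transfer; kinetic fluorescence Ex/Em 480/540, 3 min.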
# [3] = G protein-coupled receptor (GPCR) small molecule agonists, calcium flux assay: HEK293 wild type cell line counter screen (AID 1920065)
# In short: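 Kinetic fluorescence at Ex/Em 480/540, recorded every second over 3 min, served as the read-out after compound addition. Each compound was tested at 15 concentrations in triplicate on cells pre-loaded with calcium dye for 1 h.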
# [4] = p53 small molecule agonists, cell-based qHTS assay with human liver microsomes (AID 1963577)
# In short: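 Compounds act here after metabolic activation: human liver microsomes and NADPH, both at 0.5 mg/mL final, were co-added to p53RE-bla cells. Incubation ran 16 h at 37 C, followed by LiveBLAzer detection.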
# [5] = p53 small molecule agonists, cell-based qHTS assay with rat liver microsomes (AID 1963578)
# In short: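 Read-out is beta-lactamase reporter fluorescence (LiveBLAzer, 2 h, room temperature, dark) in p53RE-bla cells treated 16 h at 37 C with compound, rat liver microsomes and NADPH, both 0.5 mg/mL final.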
# [6] = p53 small molecule agonists, cell-based qHTS assay with human liver microsomes: qHTS cell viability counter screen (AID 1963579); also: nearly all actives have a fitted effect of over 45% in size
# In short: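 Cells carrying the p53 response-element beta-lactamase reporter are treated for 16 h at 37 C with test compounds in the presence of human liver microsomes and NADPH (both 0.5 mg/mL final); ATP-based CellTiter-Glo luminescence then reports viability.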
# [7] = p53 small molecule agonists, cell-based qHTS assay with rat liver microsomes: qHTS cell viability counter screen (AID 1963580); also: nearly all actives have a fitted effect of over 45% in size
# In short: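 p53RE-bla HCT-116 cells (4,000/well) rested 5 h at 37 C, then given Tox21 compounds in DMSO with rat liver microsomes (0.5 mg/mL final) plus NADPH (0.5 mg/mL final) for 16 h at 37 C. Viability read by CellTiter-Glo luminescence after 30 min at room temperature.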
# [8] = p53 small molecule agonists, cell-based qHTS assay: qHTS cell viability counter screen (AID 1963581); also: nearly all actives have a fitted effect of over 45% in size
# In short: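 HCT-116 p53RE-bla cells, 4,000/well, plated 5 h before compound pin transfer; 16 h at 37 C; bla substrate 2 h RT; then CellTiter-Glo, 30 min RT, luminescence.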
# [9] = p53 small molecule agonists, cell-based qHTS assay (AID 1963582; active = well fitted activation curve with a large enough effect in the signal ratio in the repeat runs, not every such curve was filed as active; the % refers to the signal ratio)
# In short: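 Reporter line: p53RE-bla. Pre-incubation 5 h, 37 C, 5% CO2; compound (DMSO, pin tool) 16 h, 37 C; B/G FRET substrate 2 h RT; fluorescence intensity read.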
# [10] = target: 5-hydroxytryptamine receptor 2A (Homo sapiens) (UniProt P28223); assay: 5-hydroxytryptamine receptor 2A (HTR2A) small molecule antagonists, cell-based qHTS assay (AID 1963586); also: nearly all actives have a fitted effect of over 45% in size; also: potency is read from the fitted curve at half-maximal effect
# In short: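 Antagonist-mode intracellular calcium assay: DOI (4 nM) added after 5 min compound pre-incubation at room temperature to dye-loaded HTR2A-CHO cells. Fluorescence followed for 3 min, sampled every second.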
# [11] = target: 5-hydroxytryptamine receptor 2A (Homo sapiens) (UniProt P28223); assay: 5-hydroxytryptamine receptor 2A (HTR2A) small molecule agonists, cell-based qHTS assay (AID 1963587); also: nearly all actives have a fitted effect of over 30% in size; also: potency is read from the fitted curve at half-maximal effect
# In short: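 HTR2A-CHO cells, plated 18 h at 37 C/5% CO2, dye-loaded 1 h at 37 C; compounds in DMSO added by pin tool (agonist mode). Intracellular calcium flux read as kinetic fluorescence on FDSS over 2 min at 1 s intervals.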
# [12] = target: Muscarinic acetylcholine receptor M1 (Homo sapiens) (UniProt P11229); assay: Cholinergic receptor muscarinic 1 (CHRM1) small molecule antagonists, cell-based qHTS assay (AID 1963588); also: nearly all actives have a fitted effect of over 40% in size
# In short: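 CHRM1-CHO calcium-flux assay, antagonist mode. Cells were seeded 18 h, dye-loaded 1 h at 37 C and given compound for 5 min at RT, then acetylcholine was added at 50nM. FDSS fluorescence was read 3 min; 15 concentrations, three runs.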
# [13] = target: Muscarinic acetylcholine receptor M1 (Homo sapiens) (UniProt P11229); assay: Cholinergic receptor muscarinic 1 (CHRM1) small molecule agonists, cell-based qHTS assay (AID 1963589); also: nearly all actives have a fitted effect of over 35% in size
# In short: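 Human M1 in stable CHO line; 18 h plating, 1 h dye load 37 C; cpd added (agonist mode); Ca2+ fluorescence kinetic read, 1 s intervals; 15 conc, 3 runs.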
# [14] = target: Beta-2 adrenergic receptor (Homo sapiens) (UniProt P07550); assay: Adrenergic beta2 receptor (ADRB2) small molecule antagonists, cell-based qHTS assay (AID 1963592); also: nearly all actives have a fitted effect of over 50% in size; also: potency is read from the fitted curve at half-maximal effect
# In short: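 Cells (CHO, stable ADRB2 overexpression) incubated 18-20hr at 37C; compounds added from DMSO; agonist mix (1nM isoproterenol, 100uM IBMX, 25uM Ro-20-1724) added; 0.5hr RT; d2-cAMP and anti-cAMP-cryptate added; 1hr RT; 665/615 nm read.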
# [15] = target: D(2) dopamine receptor (Homo sapiens) (UniProt P14416); assay: Dopamine D2 receptor (DRD2) small molecule agonists, cell-based qHTS assay (AID 1963594); also: nearly all actives have a fitted effect of over 35% in size
# In short: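 HEK293 cells stably expressing DRD2 were cultured 24 h at 37 C, then given Ro20-1724 (0.1 mM final) and compounds for 10 min at room temperature. NKH477 (200nM) was then added for 30 min. cAMP was read by HTRF.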
# [16] = target: D(2) dopamine receptor (Homo sapiens) (UniProt P14416); assay: Dopamine D2 receptor (DRD2) small molecule antagonists, cell-based qHTS assay (AID 1963595; active = well fitted inhibition curve with a large enough effect in the signal ratio in the repeat runs, with a control signal flat; the % refers to the signal ratio)
# In short: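 In this cell-based antagonist screen, compounds act for 10 min at room temperature before a 30 min challenge with 12 nM quinpirole and 200 nM NKH477. cAMP is quantified by HTRF competition in DRD2-HEK293 cells containing 0.1 mM Ro20-1724.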
# [17] = cAMP Responsive Elements (CRE) small molecule agonists, cell-based qHTS assay (AID 1963590)
# In short: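 HEK 293T CRE-bla, 2,000 cells/well, 18 h preincubation 37 C/5% CO2; cpds (DMSO) pinned, 3 h; LiveBLAzer B/G FRET substrate, 2 h RT.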
# [18] = cAMP Responsive Elements (CRE) small molecule antagonists, cell-based qHTS assay (AID 1963591; active = well fitted inhibition curve with a large enough effect in the signal ratio in the repeat runs, not every such curve was filed as active; the % refers to the signal ratio)
# In short: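 Beta-lactamase reporter read by FRET substrate (LiveBLAzer B/G) after 2 h at room temperature. CRE-bla HEK293T cells had received compound plus 0.25 uM (final) NKH477 for 3 h at 37 °C.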
# [19] = target: Beta-2 adrenergic receptor (Homo sapiens) (UniProt P07550); assay: Adrenergic beta2 receptor (ADRB2) small molecule agonists, cell-based qHTS assay (AID 1963593);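 also: CHO cells stably overexpressing human ADRB2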
# In short: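 CHO cells stably over-expressing ADRB2 were plated overnight at 37C, then dosed with compounds plus a stimulation mix containing 100uM IBMX and 25uM Ro-20-1724 for 0.5hr at room temperature. cAMP was measured by HTRF competition, 1hr.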
# Sequence of D(2) dopamine receptor (Homo sapiens) (P14416 whole entry, looked up): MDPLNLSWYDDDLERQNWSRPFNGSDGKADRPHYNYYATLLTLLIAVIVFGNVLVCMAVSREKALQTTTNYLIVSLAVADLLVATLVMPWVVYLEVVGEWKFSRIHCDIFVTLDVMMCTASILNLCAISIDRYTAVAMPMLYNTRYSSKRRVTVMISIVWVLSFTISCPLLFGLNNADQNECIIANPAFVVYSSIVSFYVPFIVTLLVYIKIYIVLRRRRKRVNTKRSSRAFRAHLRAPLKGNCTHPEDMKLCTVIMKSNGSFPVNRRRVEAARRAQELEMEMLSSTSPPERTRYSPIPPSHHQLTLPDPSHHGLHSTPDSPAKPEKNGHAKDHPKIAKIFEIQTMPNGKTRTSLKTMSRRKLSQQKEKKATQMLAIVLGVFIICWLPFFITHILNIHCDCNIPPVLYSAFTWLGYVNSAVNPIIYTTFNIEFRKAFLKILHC
# Sequence of Muscarinic acetylcholine receptor M1 (Homo sapiens) (P11229 whole entry, looked up): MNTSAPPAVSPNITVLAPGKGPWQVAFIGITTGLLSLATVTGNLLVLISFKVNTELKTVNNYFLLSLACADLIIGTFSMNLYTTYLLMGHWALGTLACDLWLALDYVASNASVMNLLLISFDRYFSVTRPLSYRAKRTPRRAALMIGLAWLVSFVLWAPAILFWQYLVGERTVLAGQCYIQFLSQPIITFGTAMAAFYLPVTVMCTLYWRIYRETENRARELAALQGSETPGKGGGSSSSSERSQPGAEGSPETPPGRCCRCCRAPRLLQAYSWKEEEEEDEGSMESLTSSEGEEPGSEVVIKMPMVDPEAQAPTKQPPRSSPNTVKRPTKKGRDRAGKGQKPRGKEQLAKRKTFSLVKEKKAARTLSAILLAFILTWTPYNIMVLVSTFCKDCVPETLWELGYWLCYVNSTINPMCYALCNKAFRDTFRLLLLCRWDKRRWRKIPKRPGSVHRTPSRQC
# Sequence of Beta-2 adrenergic receptor (Homo sapiens) (P07550 whole entry, looked up): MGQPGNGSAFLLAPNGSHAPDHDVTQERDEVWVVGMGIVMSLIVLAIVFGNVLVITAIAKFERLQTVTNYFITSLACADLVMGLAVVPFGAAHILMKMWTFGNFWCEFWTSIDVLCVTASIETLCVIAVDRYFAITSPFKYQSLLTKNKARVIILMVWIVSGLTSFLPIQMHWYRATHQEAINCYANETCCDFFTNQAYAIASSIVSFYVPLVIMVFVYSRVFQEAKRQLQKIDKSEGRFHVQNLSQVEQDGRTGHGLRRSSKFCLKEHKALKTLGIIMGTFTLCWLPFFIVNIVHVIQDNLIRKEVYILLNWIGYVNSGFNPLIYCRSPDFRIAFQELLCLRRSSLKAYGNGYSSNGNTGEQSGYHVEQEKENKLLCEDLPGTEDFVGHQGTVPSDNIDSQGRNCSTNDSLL
# Sequence of 5-hydroxytryptamine receptor 2A (Homo sapiens) (P28223 whole entry, looked up): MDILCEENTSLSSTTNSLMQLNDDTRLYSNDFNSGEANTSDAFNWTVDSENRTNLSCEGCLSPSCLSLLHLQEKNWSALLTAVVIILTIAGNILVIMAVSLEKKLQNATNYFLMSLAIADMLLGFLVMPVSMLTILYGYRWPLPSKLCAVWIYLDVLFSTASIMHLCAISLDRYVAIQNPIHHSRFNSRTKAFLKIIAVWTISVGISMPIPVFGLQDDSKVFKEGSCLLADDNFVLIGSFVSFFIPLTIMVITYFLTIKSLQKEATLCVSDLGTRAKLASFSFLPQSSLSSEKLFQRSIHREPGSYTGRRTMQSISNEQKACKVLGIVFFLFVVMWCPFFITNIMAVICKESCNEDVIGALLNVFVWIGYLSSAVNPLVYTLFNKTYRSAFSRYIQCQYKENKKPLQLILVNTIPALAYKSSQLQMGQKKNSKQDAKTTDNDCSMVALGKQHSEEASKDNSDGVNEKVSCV
# Sequence of KiSS-1 receptor (Homo sapiens) (Q969F8 whole entry, looked up): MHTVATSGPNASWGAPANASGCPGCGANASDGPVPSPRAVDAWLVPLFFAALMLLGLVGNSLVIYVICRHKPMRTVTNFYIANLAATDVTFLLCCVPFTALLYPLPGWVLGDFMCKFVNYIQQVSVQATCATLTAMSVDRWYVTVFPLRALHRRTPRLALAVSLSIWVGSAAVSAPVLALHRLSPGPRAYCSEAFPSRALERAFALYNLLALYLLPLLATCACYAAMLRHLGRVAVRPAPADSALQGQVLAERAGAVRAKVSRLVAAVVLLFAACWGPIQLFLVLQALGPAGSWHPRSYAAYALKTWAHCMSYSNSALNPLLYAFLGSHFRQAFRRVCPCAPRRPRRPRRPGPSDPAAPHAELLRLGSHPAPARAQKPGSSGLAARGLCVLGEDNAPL
Compound,Potency [1],Potency [2],Potency [3],Potency [4],Potency [5],Potency [6],Potency [7],Potency [8],Potency [9],Potency [10],Potency [11],Potency [12],Potency [13],Potency [14],Potency [15],Potency [16],Potency [17],Potency [18],Potency [19]
CCC/C(=N\OCC)C1=C(O)CC(CC(C)SCC)CC1=O (centres undefined),inactive,inactive,inactive,inactive,inactive,inactive,inactive,inactive,inactive,inactive,inactive,inactive,inactive,inactive,inactive,inactive,–,–,–
BrCC(Br)C1CCC(Br)C(Br)C1 (centres undefined),inactive,inactive,inactive,inactive,inactive,inactive,inactive,inactive,inactive,inactive,–,inactive,inactive,–,inactive,inactive,inactive,inactive,inactive
C[C@H]1CNCCc2ccc(Cl)cc21,inactive,inactive,inactive,inactive,inactive,inactive,inactive,inactive,inactive,–,–,–,inactive,23.7 µM (active),inactive,inactive,inactive,inactive,–
CCCN(CC)CC1COC2(CCC(C(C)(C)C)CC2)O1 (centres undefined),inactive,inactive,inactive,inactive,inactive,inactive,inactive,inactive,inactive,10.6 µM (active),43.6 µM (active),inactive,inactive,inactive,inactive,inactive,inactive,inactive,inactive
CCOC(=O)N(C)C(=O)CSP(=S)(OCC)OCC,inactive,inactive,inactive,inactive,inactive,inactive,inactive,inactive,inactive,inactive,inactive,–,inactive,inactive,inactive,inactive,inactive,–,–
c1cncc([C@@H]2CCCCN2)c1,inactive,inactive,inactive,inactive,inactive,inactive,inactive,inactive,–,inactive,inactive,inactive,inactive,–,inactive,inactive,inactive,inactive,–
CN(C)c1ccc(N=Nc2ccccc2)cc1,inactive,inactive,inactive,inactive,inactive,inactive,inactive,inactive,inactive,inactive,inactive,inactive,inactive,inactive,inactive,inactive,–,inactive,inactive
BrCC(Br)(Br)Br,inactive,inactive,inactive,inactive,inactive,inactive,inactive,inactive,inactive,inactive,–,inactive,inactive,inactive,inactive,inactive,inactive,inactive,–
